Sampled rows, rich in hits. Any-hit rate of the full collection: about 2.4%.
HSF1 inh = HSF1 inhibitors in luciferase reporter cells, primary screen, cell-based, NIH3T3, luminescence; NIH3T3-HGL HSE-luciferase, MG132-induced, luminescence 8 h; hits give low values; activity change, negative = inhibition, % at 7.5 µM (by protocol); hit rate 0.77% among 300,000; AID 2098, 2009;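 active = more than half of replicate wells show activity change below -50%, luminescence cut by over half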;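 also: luciferase reports HSF-1 transcriptional activity via heat shock element; 0% = median of DMSO wells and -100% = zero luminescence signal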
NOD2 RIPK2 PPI = NOD2-RIPK2 binding disruptors in cells, primary screen, fluorescence, CHO cells, BLA complementation; AID 624267, 2012; Receptor-interacting serine/threonine-protein kinase 2 (Homo sapiens), O43353; hit rate 0.38% among 360,000; CCF4 ratio; inhibition, % at 4.98 µM; in the data active = inhibition above about 21%;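 also: 0% = vehicle only and 100% = reference blocker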
Target sequence (O43353 whole entry, looked up): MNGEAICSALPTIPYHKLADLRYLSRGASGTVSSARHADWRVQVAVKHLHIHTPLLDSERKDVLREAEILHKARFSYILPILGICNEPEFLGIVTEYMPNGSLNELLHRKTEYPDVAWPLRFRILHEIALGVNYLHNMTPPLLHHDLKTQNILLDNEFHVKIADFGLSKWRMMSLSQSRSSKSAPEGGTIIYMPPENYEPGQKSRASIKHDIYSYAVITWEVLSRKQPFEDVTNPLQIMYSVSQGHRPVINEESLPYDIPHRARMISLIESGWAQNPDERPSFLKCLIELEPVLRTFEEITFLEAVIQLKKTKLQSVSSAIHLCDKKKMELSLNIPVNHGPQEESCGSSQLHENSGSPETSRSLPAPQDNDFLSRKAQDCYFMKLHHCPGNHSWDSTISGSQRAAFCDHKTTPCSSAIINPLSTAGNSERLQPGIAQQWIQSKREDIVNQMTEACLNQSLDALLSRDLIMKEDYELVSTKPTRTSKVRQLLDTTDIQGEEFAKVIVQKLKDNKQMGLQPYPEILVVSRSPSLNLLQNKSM
TLR4 MyD88 comp = inhibitors of TLR4-MyD88 association in cells, primary screen, cell-based, HeLa CL3-4, BLA complementation, FRET ratio; HeLa CL3-4 TLR4/MyD88 BLA complementation; inhibition, % at 8.4 µM; hit rate 0.18% among 200,000; AID 861, 2007; in the data active = inhibition above about 25%;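 also: 0% = vehicle and 100% = reference inhibitor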
HSF1 activator = HSF-1 activators, primary screen, NIH3T3-HGL cells, MG132 stress, luminescence, single point; hit rate 1.7% among 300,000; NIH3T3-HGL HSF-1 luciferase reporter, 8 h; 100% = twice DMSO control signal; activation, % at 9 µM; AID 504408, 2011;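 active = mean replicate activation of at least 50% with a set share of replicates each reaching 50%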;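 also: 0% = median of the neutral control wells and 100% = twice that signal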
TLR9-MyD88 block = inhibitors of TLR9-MyD88 association in cells, primary screen, cell-based, CHO, BLA complementation, fluorescence; inhibition, % at 4.98 µM; CCF4 FRET ratio; AID 504734, 2011; hit rate 0.21% among 340,000;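 active = inhibition above the mean over all tested compounds plus 3 SD, cut at about 21% in these data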;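 also: 0% = DMSO only wells and 100% = clavulanate BLA inhibitor control wells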
NOD2 RIPK2 conf = NOD2-RIPK2 binding disruptors, retest, confirmation, fluorescence, CHO cells, BLA complementation, triplicate | shares compounds with NOD2 RIPK2 PPI | CCF4 FRET | inhibition, % at 4.98 µM | hit rate 70% among 1,200;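 active = mean inhibition across replicates above a set limit taken from the earlier primary screen, cut at about 21% in these data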;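 also: 0% = DMSO-only wells and the high end = clavulanate BLA-blocked wells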
NOD2 BLA counter = NOD2-RIPK2 counterscreen BLA reporter activity; shares compounds with NOD2 RIPK2 PPI; CHO BLA reporter, CCF4 FRET ratio; inhibition, % at 4.98 µM; hit rate 57% among 1,200; AID 624371;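 active = mean inhibition above the low-control mean inhibition plus three low-control SD, cut at about 11% in these data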;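 also: 0% = DMSO only wells and 100% = clavulanate high control wells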
Active calls of the source: *; nt = no result given.

SMILES | HSF1 inh | NOD2 RIPK2 PPI | TLR4 MyD88 comp | HSF1 activator | TLR9-MyD88 block | NOD2 RIPK2 conf | NOD2 BLA counter
O=C(/C=C/c1cccnc1)c1ccc(F)c(F)c1 | -5 | 1 | nt | 2 | -6 | nt | nt
COc1ccccc1CCNC(=O)C(=O)Nc1cc2c3c(c1)CC(=O)N3CCC2 | 0 | 1 | nt | 12 | 0 | nt | nt
Cc1ccc2c(c1)N(C(=O)CCC(=O)NC1CCN(Cc3ccccc3)CC1)CC(C)O2 (centres undefined) | -1 | 6 | nt | -13 | -5 | nt | nt
Cc1ccc(C)c(S(=O)(=O)NCCC(=O)N2CCCC(C(N)=O)C2)c1 (centres undefined) | nt | 11 | nt | nt | -6 | nt | nt
O=C1c2cccc(O)c2C(=O)c2c(O)cccc21 | -3 | nt | -1 | 10 | nt | nt | nt
O=C1C(=NO)C(c2ccccc2)Oc2ccccc21 (centres undefined) | nt | 28* | nt | nt | 12 | 20 | 27*
CCCNC(=O)c1ccc(COc2cccc3ccccc23)o1 | 0 | 26* | nt | 8 | -1 | 2 | -4
CC(NC(=O)CN(c1cccc(C(F)(F)F)c1)S(=O)(=O)c1ccc(Cl)c([N+](=O)[O-])c1)c1ccccc1 (centres undefined) | 7 | 39* | -4 | 13 | 8 | 35* | -1
COc1ccccc1N1C(=O)CC(N2CCN(c3ccc([N+](=O)[O-])cc3)CC2)C1=O (centres undefined) | -3 | 22* | nt | 15 | -4 | 1 | -3
CC(=O)Nc1ccc(NC(=O)Nc2cccc(Cl)c2)cc1 | 3 | -5 | nt | 7 | 1 | nt | nt
O=C(Nc1ccccc1Sc1ccccc1)c1ccc(F)cc1 | 2 | -14 | 0 | 24 | 7 | nt | nt
CC(NC(=O)COC(=O)CCC(=O)c1ccc(F)cc1)c1ccccc1 (centres undefined) | nt | -2 | nt | nt | 3 | nt | nt
COc1ncc(-c2ccc(N3C(c4ccc([N+](=O)[O-])cc4)=Cc4ccccc4C3CC(C)=O)cc2)cn1 (centres undefined) | nt | 34* | nt | nt | nt | 13 | 18*
COC(=O)c1ccc2c(c1)C(C)(C)C(/C=C/c1ccc(O)cc1)=[N+]2C | 80 | 26* | -5 | 85* | 16 | 71* | -5
CCOC(=O)/C(=C\c1ccccc1)C(=O)c1cc(C(C)=O)c(Nc2ccccc2)s1 | -5 | 2 | 4 | 1 | -3 | nt | nt
O=c1oc2cc(O)ccc2cc1-c1ccccc1 | 14 | 23* | nt | 12 | 8 | 28* | 40*
CC(=O)OC1CCC2(C)C(CCC3C4CC=C(C(C)=O)C4(C)OC(=O)CC32)C1 (centres undefined) | nt | 39* | nt | nt | -2 | 39* | -3
CCN(CC)S(=O)(=O)c1ccc(N/N=C/c2ccc(O)cc2)nc1 | 17 | 40* | -6 | 18 | -8 | 2 | 3
COC(=O)c1cnn(-c2nc(OC)cc(OC)n2)c1C | 6 | 0 | -19 | -22 | -6 | nt | nt
C=CC(=O)N1C/C(=C/c2ccc(F)cc2)C(=O)/C(=C\c2ccc(F)cc2)C1 | nt | 54* | nt | nt | 16 | 64* | 9
COc1ccc(-c2cn(CCc3c[nH]c4ccccc34)nn2)cc1 | 1 | 2 | nt | 8 | -12 | nt | nt
CC(CCc1ccccc1)NC(=O)CCNS(=O)(=O)c1ccccc1C(F)(F)F (centres undefined) | nt | 0 | nt | nt | -14 | nt | nt
C[C@@H]1CN([C@@H](C)CO)C(=O)CCCn2nncc2CO[C@@H]1CN(C)S(=O)(=O)c1cccc(C#N)c1 | nt | -16 | nt | nt | 5 | nt | nt
O=c1c(O)c(-c2ccc(O)c(O)c2)oc2cc(O)ccc12 | nt | 25* | nt | nt | 20 | 29* | 28*
Clc1nc(Cl)c2ncn(-c3ccccc3)c2n1 | nt | 22* | nt | nt | 5 | 41* | 11*
Cn1nc(N)c2c(-c3ccc(Cl)cc3)c(C#N)c(N)nc21 | -9 | 0 | 1 | -8 | -5 | nt | nt
Cc1ccc(CNC(=O)c2cccc3c2C(=O)c2ccc(N4CCOCC4)cc2S3(=O)=O)cc1 | nt | 8 | nt | nt | 7 | nt | nt
CCc1ccc2c(c1)C(c1ccncc1)=NNC(c1ccccc1)=N2 | 5 | -4 | 14 | 15 | 5 | nt | nt
